# According to PubChem BioAssay (NCI):
# Compounds without any hit were thinned out: in the full panel of roughly 83,000, 20% have a hit.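 Single-concentration screen, 48 h exposure, 96-well plates. Endpoint: percent growth. Below 10 = active.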 Values without a mark were called inactive. The source made the active and inactive calls.
# Test system: HL-60(TB) leukemia
# Assay: NCI-60 one-dose screen, 48 h (100 = growth as untreated, 0 = no growth, -100 = all killed)
# Settings: 10 µM unless noted
row,Structure (SMILES),growth
1,O=c1nc2sc3nc4ccccc4cc3cc-2s1,99%
2,COCCn1cc(-c2nc(-c3cn(CCOC)c4ncccc34)cs2)c2ccccc21,114%
3,CCCCCCNC(=O)Oc1ccc(/C(=C(/C)Cc2ccc(OC)cc2)c2ccc(OCCN(C)C)cc2)cc1,47.4%
4,Nc1nc(-c2ccccc2Cl)cc(-c2ccc(Cl)cc2Cl)n1,51.4%
5,O=C(/C=C\c1cc(Br)ccc1O)/C=C/c1cc(Br)ccc1O,-3.03% (active)
6,COc1ccc2sc(N(Cc3cccnc3)C(=O)c3ccc(C#N)cc3)nc2c1,63.4%
7,Fc1ccc(/C=N/n2c(-c3cc(Cl)cc(Cl)c3Cl)nn(CNc3ccc(Cl)nn3)c2=S)cc1,90.1%
8,CCOC(=O)c1ccc(NC(=O)Nc2nccs2)cc1,-50.1% (active)
9,CCn1cc(C2=C(c3cn(C)c4ncccc34)C(=O)NC2=O)c2cccnc21,89.8%
10,CCOc1ccc(-n2cc(-c3ccc(N(C)C)cc3)[n+]3c2CCCCC3)cc1,-0.266% (active)
11,O=C(NNC(=O)N1c2ccccc2C=Cc2ccccc21)c1ccccc1,98.8%
12,Cc1ccc(S(=O)(=O)OC[C@]23CCC(C)(C)C[C@H]2C2=CC[C@@H]4[C@@]5(C)CCCNC(C)(C)[C@@H]5CC[C@@]4(C)[C@]2(C)CC3)cc1,24.5%
13,COc1cc2c3c(c1O)-c1ccccc1[C@@H]1OC(=O)N(CC2)[C@H]31,112%
14,NC(=S)N=Nc1c(O)c2ccccc2c2ccccc12,100%
15,CCCCC[C@H]1C/C=C2/C(=O)C(Cl)=C[C@@H]2C/C=C\CCCC(=O)O1,-9.03% (active)
16,CN1CCN(CCCOc2ccc3ncnc(Nc4ccc(Oc5cccc(C(F)(F)F)c5)c(Cl)c4)c3c2)CC1,-45.9% (active)
17,Cc1cc(C(=O)/C=C/c2ccc[nH]2)ccc1-n1ccc(C(F)(F)F)n1,-21% (active)
18,CC(C)c1[nH]nc2c(NCc3ccc(-c4ccccn4)cc3)nc(SCCN)nc12,-24.4% (active)
19,O=C(C=P(c1ccccc1)(c1ccccc1)c1ccccc1)CCl,-39.8% (active)
20,CC[C@@H](C(=O)[C@H](C)[C@H](O)[C@@H](C)[C@H]1O[C@H]([C@@H](CC)C(=O)N(CC)CC)CC[C@H]1C)C1O[C@]2(C=C[C@@H](O)[C@]3(CC[C@@](C)([C@H]4CC[C@](O)(CC)[C@H](C)O4)O3)O2)[C@H](C)C[C@@H]1C (stereo not given in full),-28.8% (active)

row,Structure (SMILES),growth
1,Cc1cc(N/N=C/c2nc(-c3ccccc3)oc2C)c2cc(Cl)ccc2n1,-37.4% (active)
2,COc1ccc(C(=O)/C=C/C23c4ccccc4C(c4ccccc42)C2C(=O)NC(=O)C23)cc1 (stereo not given),92%
3,O=C1Nc2ccc(Br)cc2/C1=N\N=C/c1cn(Cc2ccccc2)c2ccccc12,84.4%
4,CCCC(=O)NNc1[nH]c(-c2cc(OC)c(OC)c(OC)c2)cc1C(=O)OCC,-11.1% (active)
5,OCCNCCNc1c2ccccc2nc2ccccc12,86.2%
6,CN(C)CCOc1ccc(/C(=C(/CCCCCCCCCC[P+](c2ccccc2)(c2ccccc2)c2ccccc2)c2ccccc2)c2ccccc2)cc1,-62.1% (active)
7,COc1cc2ncnc(NC3CCC(O)CC3)c2cc1OC (stereo not given),97.7%
8,O=C(O)c1ccc(-c2nn(-c3ccc(C(=O)O)cc3)cc2CNc2ccc(Br)cc2)cc1,107%
9,O=C(Nc1ccc2c(O)cc(S(=O)(=O)O)cc2c1)c1ccc([N+](=O)[O-])cc1,75.3%
10,COc1cc(C2C=C(c3ccc(C)cc3)Nc3nc(SC)[nH]c(=O)c32)ccc1Oc1ccnc2cc(Cl)ccc12 (stereo not given),104%
11,COc1ccc2c(c1)Nc1ccccc1S2,102%
12,CCCOC(=O)c1ccc2c(c1)[N+](=O)C(C(=O)c1ccccc1)=C(C(F)(F)F)[N+]2=O,-71.6% (active)
13,C[C@]12CC[C@@H]3c4cc(OC(F)F)c(OS(N)(=O)=O)cc4CC[C@H]3[C@@H]1CC[C@@H]2O,1.17% (active)
14,C=CC(=O)N[C@H](/C=C/C(=O)OCC)Cc1ccc(-c2cc(Cl)cc(Cl)c2)cc1,76.5%
15,CC[C@H](Nc1nc(N)nc(C2CC2)c1C#N)c1nc2cccc(NCc3ccc(C(=O)NO)cc3)c2c(=O)n1-c1ccccc1,-19.3% (active)
16,Cc1ccccc1Nc1cc(O)c2c(=O)cc(-c3ccccc3)oc2c1,8.58% (active)
17,Cc1ccc(S(=O)(=O)NN/C(N)=N\S(=O)(=O)c2cc(C)c(Cl)cc2SCc2ccccc2)cc1,83.6%
18,COc1ccc(-n2ncc3c2ccc2cc(S(=O)(=O)c4ccccc4)c(=O)n(C)c23)cc1,110%
19,CC1=CN2C(=NC3=C(CCCC/C3=C\c3ccccc3)C2c2ccccc2)S1 (stereo not given),102%
20,COP(=O)(OC)/C(=N\NS(=O)(=O)c1ccc(C)cc1)c1ccccc1,100%
